Results on 5 compounds are retold here after PubChem BioAssay.

Calls of active or inactive are those of the source. Unless noted, no rule for the calls is given here.

The nature of assay [1]: compound effects on lung adenocarcinoma cell viability – A549, calcein-AM fluorescence, 48 h, basal, profiling panel (AID 1162). Also: test concentration not given here. Particulars: higher = more signal.
Assay [2] is described as follows: compound effects on differentiated 3T3-L1 adipocyte viability – cell-based, 3T3-L1 adipocytes, calcein-AM fluorescence, 48 h, basal, profiling panel (AID 1163). Also: test concentration not given here. To be noted: 3T3-L1 adipocytes viability, higher = more signal.
Assay [3] in a line: compound effects on hepatocellular carcinoma cell viability – HepG2, calcein-AM fluorescence, 48 h, basal, profiling panel (AID 1164). Also: test concentration not given here. Particulars: higher = more signal.
A short description of assay [4]: compound effects on multiple myeloma cell viability – MM1S, calcein-AM fluorescence, 48 h, basal, profiling panel (AID 1165).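 Also: viability of MM1S multiple myeloma cells under basal unstimulated conditions; test concentration not given here.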 Particulars: higher = more signal.
Assay [5] in a line: calcein-AM signal in unstimulated myeloma cells – cell-based, calcein-AM fluorescence, 48 h, PK04 Diversity Set, profiling panel (AID 1166).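 Also: cells grown under basal conditions without added stimulus; test concentration not given here.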 To be noted: RPMI8226 myeloma viability, higher = more signal.
The nature of assay [6]: JC-1 mitochondrial signal, unstimulated HepG2 cells – cell-based, JC-1 fluorescence, 24 h, 100 nL compound, profiling panel (AID 1167). Also: test concentration not given here. Particulars: HepG2 mitochondrial potential, higher = more signal.
Assay [7] in a line: JC-1 mitochondrial signal, unstimulated adipocytes – cell-based, JC-1 fluorescence, 3T3-L1 adipocytes, 24 h, 100 nL compound, profiling panel (AID 1168). Also: test concentration not given here. To be noted: JC-1 mitochondrial fluorescence, higher = more signal, called active from +8 up or from −8 down.
Assay [8] is described as follows: JC-1 mitochondrial signal, unstimulated myeloma cells – cell-based, JC-1 fluorescence, RPMI8226, 24 h, 100 nL compound, profiling panel (AID 1169). Also: test concentration not given here. Particulars: JC-1 mitochondrial potential fluorescence, higher = more signal.
Assay [9] is described as follows: JC-1 mitochondrial signal, unstimulated MM1S myeloma – cell-based, JC-1 fluorescence, 24 h, 100 nL compound, profiling panel (AID 1170). Also: test concentration not given here. To be noted: MM1S mitochondrial potential, higher = more signal.
Assay [10] in a line: resazurin metabolic signal in A549 cells – cell-based, resazurin fluorescence, 24 h, PK04 Diversity Set, profiling panel (AID 1171). Also: test concentration not given here. Particulars: A549 viability, higher = more signal, called active from +8 up or from −8 down.
A short description of assay [11]: resazurin metabolic signal in HepG2 cells – cell-based, resazurin fluorescence, 24 h, PK04 Diversity Set, profiling panel (AID 1172). Also: test concentration not given here. To be noted: HepG2 viability, higher = more signal.
A short description of assay [12]: budding yeast growth changes without added modifier – OD600, strain BY4716, 24 h, basal condition, primary screen (AID 1173). Particulars: S. cerevisiae BY4716 growth, OD600, 24 h; higher = more signal, called active from +8 up or from −8 down.
Assay [13] is described as follows: viability profiling in MM1S myeloma cells – cell-based, resazurin fluorescence, basal, 24 h, PK04 Diversity Set, profiling panel (AID 1174). Also: test concentration not given here. Particulars: higher = more signal, called active from +8 up or from −8 down.
The target in assay [14] is Dihydroorotate dehydrogenase (quinone), mitochondrial (Plasmodium falciparum (isolate 3D7)) (UniProt Q08210). As to the kind of experiment: inhibition of P. falciparum DHODH – biochemical, C-terminal His tag, absorbance 600 nm, primary screen (AID 1175).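 Also: recombinant parasite enzyme with a five histidine tag at its C terminus; test concentration not given here.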 Particulars: PfDHODH enzyme, DCIP absorbance 600 nm; higher = more signal, called active from +8 up or from −8 down.
The nature of assay [15]: inhibition of PAO1 biofilm formation – strain PAO1, LB-PBS medium, absorbance 600 nm, primary screen (AID 1176). Also: test concentration not given here. Particulars: P. aeruginosa PAO1 growth/biofilm, A600, 12 h; higher = more signal.
Assay [16] is described as follows: growth modulation of vineyard yeast isolate – strain RM11-1a, OD600, basal, 24 h, primary screen (AID 1177).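 Also: cultures grown under basal conditions with no added stressor; test concentration not given here.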 Particulars: S. cerevisiae RM11-1a growth, OD600, 24 h; higher = more signal, called active from +8 up or from −8 down.
Assay [17] can be described thus: growth of efflux-deficient E. coli DRC39 – strain DRC39, OD650, 24 h, E. coli filamentation inducers, primary screen (AID 1178).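 Also: growth measured as culture turbidity by optical density at 650 nm; test concentration not given here.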 To be noted: E. coli DRC39 acrAB, higher = more signal, called active from +8 up or from −8 down.
Assay [18] in a line: growth of efflux-deficient E. coli DRC39 – strain DRC39, OD650, 48 h, E. coli filamentation inducers, primary screen (AID 1179).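 Also: screen aims at cell division blockers that make cells filament.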 To be noted: E. coli DRC39 delta-acrAB growth, higher = more signal, called active from +8 up or from −8 down.
The nature of assay [19]: viability profiling in RPMI8226 myeloma cells – cell-based, resazurin fluorescence, basal, 24 h, PK04 Diversity Set, profiling panel (AID 1180).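 Also: RPMI8826 multiple myeloma cell line at 5000 cells per well; test concentration not given here.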 Particulars: higher = more signal. On the technique in general: Resazurin is reduced to fluorescent resorufin, in cell work by metabolically active cells.
Assay [20] addresses E3 ubiquitin-protein ligase XIAP (Homo sapiens) (UniProt P98170). Put plainly: small molecules binding XIAP protein – biophysical, small-molecule microarray, fluorescence 635 nm, primary screen (AID 1181).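 Also: score merges 667 nm emission and signal to noise over triplicate slides.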 To be noted: higher = more signal.

Sequence of E3 ubiquitin-protein ligase XIAP (Homo sapiens) (P98170 whole entry, looked up): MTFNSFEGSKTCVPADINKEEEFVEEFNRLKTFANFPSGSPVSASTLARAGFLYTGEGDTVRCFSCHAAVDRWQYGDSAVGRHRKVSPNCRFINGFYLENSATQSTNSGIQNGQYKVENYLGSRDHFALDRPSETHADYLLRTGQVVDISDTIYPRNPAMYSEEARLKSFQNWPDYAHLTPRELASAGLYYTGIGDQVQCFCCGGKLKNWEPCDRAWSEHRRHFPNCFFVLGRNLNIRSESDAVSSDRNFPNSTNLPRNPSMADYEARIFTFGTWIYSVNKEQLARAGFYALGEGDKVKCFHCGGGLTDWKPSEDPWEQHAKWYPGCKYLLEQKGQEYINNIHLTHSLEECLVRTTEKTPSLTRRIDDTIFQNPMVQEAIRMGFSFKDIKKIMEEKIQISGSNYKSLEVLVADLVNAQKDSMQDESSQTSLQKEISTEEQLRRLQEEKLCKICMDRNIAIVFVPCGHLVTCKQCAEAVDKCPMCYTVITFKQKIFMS
Sequence of Dihydroorotate dehydrogenase (quinone), mitochondrial (Plasmodium falciparum (isolate 3D7)) (Q08210 whole entry, looked up): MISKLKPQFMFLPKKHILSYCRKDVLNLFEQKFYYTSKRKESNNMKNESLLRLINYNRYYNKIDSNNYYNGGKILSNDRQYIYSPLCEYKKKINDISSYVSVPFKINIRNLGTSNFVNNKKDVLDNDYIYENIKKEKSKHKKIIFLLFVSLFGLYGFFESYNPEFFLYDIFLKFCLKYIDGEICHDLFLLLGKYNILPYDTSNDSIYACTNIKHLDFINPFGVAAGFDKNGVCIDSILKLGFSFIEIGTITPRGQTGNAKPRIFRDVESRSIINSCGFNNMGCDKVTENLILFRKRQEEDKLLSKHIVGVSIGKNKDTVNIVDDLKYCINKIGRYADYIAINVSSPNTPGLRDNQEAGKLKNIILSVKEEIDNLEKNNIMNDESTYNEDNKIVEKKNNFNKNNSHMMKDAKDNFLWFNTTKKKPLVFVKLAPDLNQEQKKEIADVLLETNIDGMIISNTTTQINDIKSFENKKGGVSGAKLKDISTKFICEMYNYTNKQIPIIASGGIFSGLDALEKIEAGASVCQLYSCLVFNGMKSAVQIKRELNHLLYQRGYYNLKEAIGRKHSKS

Regarding `COCCOC(=O)N1C(=O)[C@@]2(c3cc(C#CC4=CCCCC4)ccc31)[C@H](C(=O)N1CCc3cc(OC)c(OC)cc3C1)[C@H]1C(=O)O[C@H](c3ccccc3)[C@H](c3ccccc3)N1[C@@H]2c1ccc(O)cc1`, the z-score was 0.59 in [1]; 0.479 in [2]; 0.334 in assay [3]; -1.16 in [4]; -0.583 in assay [5]; -0.427 in [6]. Also, the z-score in assay [7] is 0.508 (inactive); in assay [8] it was -0.388; in [9], 0.403; in [10], 0.481 (inactive); in [11], -0.03; in assay [12] it was 0.935 (inactive). Moreover, the z-score is -0.0713 (inactive) in [13]; 0.802 (inactive) in [15]; 2.23 (inactive) in [16]; -0.724 (inactive) in [17]; -0.169 (inactive) in assay [18]; 0.485 in assay [19]. For the same compound, the composite z-score in assay [14] is 0.0434 (inactive); in [20] it was 0.072.

Regarding `COC(=O)C1=CC(CCCO)=CC(C2CC2)N(Cc2cccc(OC(F)(F)F)c2)C=C1C(=O)OC` (stereo not given), the z-score is -0.851 in [1]; 0.589 in [2]; 0.525 in assay [3]; -0.525 in [4]; -0.708 in assay [5]; 1.18 in assay [6]. The z-score in assay [7] was 0.767 (inactive); in assay [8], -0.862; in assay [9], -0.159; in [10] it was 0.644 (inactive); in [11], 0.588; in [12], -1.76 (inactive). Also, the z-score in [13] is 0.348 (inactive); in assay [15] it was 0.034 (inactive); in [16], 0.0808 (inactive); in assay [17], 1.01 (inactive); in [18] it was 1.1 (inactive); in assay [19], 0.693. For the same compound, the composite z-score in assay [14] is -6.2 (inactive); in [20] it was -0.22.

As to `C=CCC(OC(C)=O)[C@@H]1[C@@H](N(Cc2ccc(-c3ccccc3)cc2)C(=O)c2cccc3ccccc23)c2cc(OCCCO)ccc2N1C(=O)c1ccc2ccccc2c1` (stereo not given in full), the z-score is 0.197 in [1]; -0.114 in assay [2]; 0.833 in assay [3]; -0.679 in assay [4]; -0.202 in assay [5]; 1.91 in assay [6]. In addition, the z-score is -1.3 (inactive) in [7]; -0.53 in [8]; 0.0357 in assay [9]; -0.725 (inactive) in assay [10]; -0.784 in [11]; -0.185 (inactive) in [12]. Besides, the z-score in assay [13] is -0.967 (inactive); in [15] it was 0.48 (inactive); in [16], -0.865 (inactive); in [17], 0.144 (inactive); in assay [18], -0.455 (inactive); in assay [19], -1.3. Also, the composite z-score was -0.318 (inactive) in assay [14] and -0.0017 in assay [20].

For `COC(=O)[C@@]1(Cc2ccc(F)cc2)[C@H]2c3cc(C(=O)N(C)C)n(CCn4cc([N+](=O)[O-])nc4C)c3C[C@H]2CN1C(=O)c1ccccc1`, the z-score in [1] is -0.771; in [2] it was -0.417; in assay [3], 0.346; in [4], -0.737; in assay [5] it was 0.211; in [6], 0.443. The z-score in assay [7] was -0.596 (inactive); in assay [8], 0.0282; in [9], -0.54; in assay [10] it was -0.792 (inactive); in assay [11], -1.02; in [12], 1.94 (inactive). For the same compound, the z-score in [13] is -1.05 (inactive); in assay [15] it was 0.122 (inactive); in assay [16], 0.502 (inactive); in assay [17] it was -0.984 (inactive); in [18] it was -0.566 (inactive); in [19], -0.801. The composite z-score in assay [14] is -0.165 (inactive); in [20], 0.267.

On to `COCCOC(=O)N1C(=O)[C@@]2(c3cc(C#Cc4ccc(OC)cc4)ccc31)[C@H](C(=O)N1CCCCCCC1)[C@H]1C(=O)O[C@H](c3ccccc3)[C@H](c3ccccc3)N1[C@@H]2c1ccccc1OCCO`, for which the z-score in [1] is -0.198; in assay [2] it was 1.05; in [3], 0.383; in assay [4] it was -0.197; in assay [5], -0.417; in assay [6], 0.617. The z-score is 3.29 (inactive) in [7]; -0.16 in assay [8]; -0.845 in assay [9]; 0.122 (inactive) in [10]; -0.107 in assay [11]; 1.88 (inactive) in assay [12]. Further, the z-score in assay [13] is -0.0216 (inactive); in [15], 2.36 (inactive); in [16] it was 3.2 (inactive); in [17] it was -0.609 (inactive); in assay [18], -0.399 (inactive); in assay [19], -0.429. In addition, the figures for the composite z-score in assay [14] and in assay [20] were -0.267 (inactive) and 0.89, respectively.
